PubChem BioAssay (EPA / NIEHS)
The source made the active and inactive calls. How the source made its calls: active means hit-call score of the fitted dose curve at least 0.9, where 1 is the maximum; inactive means score below 0.9.

Assay: ATG_NF_kB_CIS: Attagene CIS-FACTORIAL HepG2 Assay for human Nuclear Factor Kappa B (NF-kB) (AID 2282991)
Details: HepG2 Attagene cis-factorial NF-kB reporter mRNA; actives raise or lower the signal
Summary of the method: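 Transient MRTU transfection of human HepG2 liver cells → 24 h chemical exposure → total RNA, oligo(dT) RT → PCR, 6-FAM primer extension, HpaI digest 2 h 37 C → CE fragment analysis. Bidirectional fitting, DMSO negative control.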

SMILES	outcome	AC50
OCC(F)(F)OC(F)(F)C(F)(F)OC(F)(F)C(F)(F)OC(F)(F)CO	inactive	
O=c1[nH]c2ccccc2c(=O)o1	inactive	
CC(=O)c1ccc(-c2ccccc2)cc1	inactive	
CCCCOCCOP(=O)(OCCOCCCC)OCCOCCCC	inactive	
c1cc2c3c(cccc3c1)CC2	inactive	
O=S(=O)(c1ccc(O)cc1)c1ccc(O)cc1	inactive	
O=S(=O)(F)C(F)(F)C(F)(F)C(F)(F)C(F)(F)C(F)(F)C(F)(F)C(F)(F)C(F)(F)F	inactive	
N#Cc1c(-c2ccc(Cl)cc2)[nH]c(C(F)(F)F)c1Br	inactive	
ClC(Cl)=C(c1ccc(Cl)cc1)c1ccccc1Cl	inactive	
O=[N+]([O-])c1cc(Cl)ccc1Cl	inactive	
Cn1[nH]nnc1=S	inactive	
CC(=O)CCc1ccc2c(c1)OCO2	inactive	
CC(C)CBr	inactive	
CC1=C(C(=O)Nc2ccccc2)S(=O)(=O)CCO1		122 µM (active)
CCN(CC)C1CCCCC1	inactive	
CCN(CC)c1ccccc1	inactive	
O=C(O)C1C(C(=O)O)C2(Cl)C(Cl)=C(Cl)C1(Cl)C2(Cl)Cl (stereo unspecified)	inactive	
NNC(N)=S	inactive	
CC1(C)CN=C(NN=C(/C=C/c2ccc(C(F)(F)F)cc2)/C=C/c2ccc(C(F)(F)F)cc2)NC1	inactive	
O=C(CBr)OCc1ccccc1	inactive	
C=C(C)C(=O)OCC1CO1 (stereo unspecified)	inactive	
CNC(=O)Oc1ccc(N(C)C)c(C)c1	inactive	
Oc1ccccc1Br	inactive	
CCCCCCCc1ccc(O)cc1	inactive	
COC(N)=O	inactive	
COC(=O)C(F)(F)C(F)(F)OC(F)(C(F)(F)F)C(F)(F)OC(F)=C(F)F (stereo unspecified)	inactive	
